Assay results taken from PubChem BioAssay AID1159580 (chemical genetic matrix, 2015).
In all, about 5,500 compounds went through this assay and about 2,000 (36%) were called active. Not shown: some 18% with an inconclusive outcome. No stated cut-off is given here; in the data, active means normalized growth mostly below about 0.91 (no sharp cut-off); inconclusive means no clear call, values can overlap the other calls; inactive means mostly above about 0.92. The list shows a part of the results.

Experiment: chemical genetic growth profiling, strain panel (AID 1159580);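 further: tested at 20 µM; growth read once vehicle control cultures reached saturation at 30 °C; 1 = growth at the plate median or of vehicle wells; lower values mean less growth of the strain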
Conditions: growth OD

Measured: normalized growth

CNc1ccc(C(=O)CC(O)CCC(C)C2OC(=O)CC(O)CC(=O)CC(O)CC(O)CC(O)CC(O)CC3(O)CC(O)C(C(=O)OC)C(CC(OC4OC(C)C(O)C(N)C4O)/C=C/C=C/C=C/C=C/C=C/C=C/C=C/C2C)O3)cc1 (stereo unspecified)
active: S. cerevisiae deletion strains, locus YAL013W, strain DEP1, hits give low values 0.0566 | S. cerevisiae deletion strains, locus YBR021W, strain FUR4, hits give low values 0.0931 | S. cerevisiae deletion strains, locus YBR229C, strain ROT2, hits give low values 0.0524 | S. cerevisiae deletion strains, locus YCL029C, strain bik1, hits give low values 0.0837 | S. cerevisiae deletion strains, locus YDL035C, strain GPR1, hits give low values 0.0535 | S. cerevisiae deletion strains, locus YDL074C, strain BRE1, hits give low values 0.0938 | S. cerevisiae deletion strains, locus YDL101C, strain DUN1, hits give low values 0.0651 | S. cerevisiae deletion strains, locus YDL134C, strain PPH21, hits give low values 0.0946 | S. cerevisiae deletion strains, locus YDL185W, strain tfp1, hits give low values 0.056 | S. cerevisiae deletion strains, locus YDL192W, strain arf1, hits give low values 0.0619 | S. cerevisiae deletion strains, locus YDR101C, strain arx1, hits give low values 0.0612 | S. cerevisiae deletion strains, locus YDR150W, strain NUM1, hits give low values 0.0603 | S. cerevisiae deletion strains, locus YDR162C, strain NBP2, hits give low values 0.0526 | S. cerevisiae deletion strains, locus YDR318W, strain mcm21, hits give low values 0.0791 | S. cerevisiae deletion strains, locus YDR388W, hits give low values 0.0583 | S. cerevisiae deletion strains, locus YDR502C, strain sam2, hits give low values 0.0726 | S. cerevisiae deletion strains, locus YEL061C, strain CIN8, hits give low values 0.133 | S. cerevisiae deletion strains, locus YER110C, hits give low values 0.11 | S. cerevisiae deletion strains, locus YER155C, strain BEM2, hits give low values 0.0648 | S. cerevisiae deletion strains, locus YER167W, strain BCK2, hits give low values 0.0539 | S. cerevisiae deletion strains, locus YGL078C, strain dbp3, hits give low values 0.0564 | S. cerevisiae deletion strains, locus YGL086W, strain mad1, hits give low values 0.0591 | S. cerevisiae deletion strains, locus YGL248W, strain PDE1, hits give low values 0.11 | S. cerevisiae deletion strains, locus YGR078C, strain PAC10, hits give low values 0.0538 | S. cerevisiae deletion strains, locus YGR135W, strain pre9, hits give low values 0.0705 | S. cerevisiae deletion strains, locus YGR229C, strain SMI1, hits give low values 0.0606 | S. cerevisiae deletion strains, locus YGR252W, strain gcn5, hits give low values 0.194 | S. cerevisiae deletion strains, locus YHR030C, strain SLT2, hits give low values 0.0491 | S. cerevisiae deletion strains, locus YHR079C, strain IRE1 (second series), hits give low values 0.0787 | S. cerevisiae deletion strains, locus YHR094C, strain hxt1, hits give low values 0.119 | S. cerevisiae deletion strains, locus YHR129C, strain ARP1, hits give low values 0.0557 | S. cerevisiae deletion strains, locus YHR200W, strain rpn10, hits give low values 0.0615 | S. cerevisiae deletion strains, locus YIL066C, strain RNR3, hits give low values 0.12 | S. cerevisiae deletion strains, locus YIL073C, strain SPO22, hits give low values 0.63 | S. cerevisiae deletion strains, locus YIL125W, strain kgd1, hits give low values 0.0582 | S. cerevisiae deletion strains, locus YIR030C, strain dcg1, hits give low values 0.0683 | S. cerevisiae deletion strains, locus YJL095W, strain BCK1, hits give low values 0.0555 | S. cerevisiae deletion strains, locus YJL134W, strain LCB3, hits give low values 0.0513 | S. cerevisiae deletion strains, locus YJL168C, strain set2, hits give low values 0.119 | S. cerevisiae deletion strains, locus YJL187C, strain SWE1 (second series), hits give low values 0.0564 | S. cerevisiae deletion strains, locus YJR043C, strain POL32, hits give low values 0.0719 | S. cerevisiae deletion strains, locus YJR075W, strain HOC1, hits give low values 0.0687 | S. cerevisiae deletion strains, locus YKL009W, strain mrt4, hits give low values 0.0698 | S. cerevisiae deletion strains, locus YKL068W, hits give low values 0.0536 | S. cerevisiae deletion strains, locus YKL085W, strain MDH1 (second series), hits give low values 0.0497 | S. cerevisiae deletion strains, locus YKL085W, strain MDH1, hits give low values 0.0497 | S. cerevisiae deletion strains, locus YKL190W, strain CNB1, hits give low values 0.0588 | S. cerevisiae deletion strains, locus YKR001C, strain vps1, hits give low values 0.0648 | S. cerevisiae deletion strains, locus YLR039C, strain RIC1, hits give low values 0.0872 | S. cerevisiae deletion strains, locus YLR058C, strain SHM2, hits give low values 0.0574 | S. cerevisiae deletion strains, locus YLR102C, strain apc9, hits give low values 0.0963 | S. cerevisiae deletion strains, locus YLR262C, strain YPT6, hits give low values 0.0942 | S. cerevisiae deletion strains, locus YLR268W, strain sec22, hits give low values 0.0696 | S. cerevisiae deletion strains, locus YLR330W, strain CHS5, hits give low values 0.0514 | S. cerevisiae deletion strains, locus YLR342W, strain FKS1 (second series), hits give low values 0.0823 | S. cerevisiae deletion strains, locus YLR371W, strain rom2, hits give low values 0.0741 | S. cerevisiae deletion strains, locus YLR418C, strain cdc73, hits give low values 0.0943 | S. cerevisiae deletion strains, locus YML016C, strain PPZ1, hits give low values 0.136 | S. cerevisiae deletion strains, locus YML032C, strain rad52, hits give low values 0.0764 | S. cerevisiae deletion strains, locus YML124C, strain tub3, hits give low values 0.0593 | S. cerevisiae deletion strains, locus YMR078C, strain ctf18, hits give low values 0.0766 | S. cerevisiae deletion strains, locus YMR223W, strain ubp8, hits give low values 0.0693 | S. cerevisiae deletion strains, locus YMR263W, strain SAP30, hits give low values 0.0638 | S. cerevisiae deletion strains, locus YMR307W, strain GAS1, hits give low values 0.109 | S. cerevisiae deletion strains, locus YNL067W, strain RPL9B, hits give low values 0.0557 | S. cerevisiae deletion strains, locus YNL128W, strain TEP1, hits give low values 0.0601 | S. cerevisiae deletion strains, locus YNL153C, strain GIM3, hits give low values 0.0467 | S. cerevisiae deletion strains, locus YNL233W, strain BNI4, hits give low values 0.0536 | S. cerevisiae deletion strains, locus YNL250W, strain rad50, hits give low values 0.0761 | S. cerevisiae deletion strains, locus YNL271C, strain bni1, hits give low values 0.0615 | S. cerevisiae deletion strains, locus YNL298W, strain CLA4, hits give low values 0.0597 | S. cerevisiae deletion strains, locus YNL307C, strain MCK1, hits give low values 0.0706 | S. cerevisiae deletion strains, locus YNL322C, strain KRE1, hits give low values 0.0507 | S. cerevisiae deletion strains, locus YNR052C, strain pop2, hits give low values 0.0636 | S. cerevisiae deletion strains, locus YOL006C, strain TOP1, hits give low values 0.132 | S. cerevisiae deletion strains, locus YOL147C, strain pex11, hits give low values 0.0576 | S. cerevisiae deletion strains, locus YOR061W, strain CKA2, hits give low values 0.0583 | S. cerevisiae deletion strains, locus YOR069W, strain VPS5, hits give low values 0.0477 | S. cerevisiae deletion strains, locus YOR136W, strain idh2, hits give low values 0.074 | S. cerevisiae deletion strains, locus YOR144C, strain elg1, hits give low values 0.0585 | S. cerevisiae deletion strains, locus YOR184W, strain ser1, hits give low values 0.075 | S. cerevisiae deletion strains, locus YOR316C, strain cot1, hits give low values 0.1 | S. cerevisiae deletion strains, locus YPL055C, strain LGE1, hits give low values 0.0726 | S. cerevisiae deletion strains, locus YPL241C, strain CIN2, hits give low values 0.0521 | S. cerevisiae deletion strains, locus YPR119W, strain clb2, hits give low values 0.0662 | S. cerevisiae deletion strains, locus YPR141C, strain kar3, hits give low values 0.0657 | S. cerevisiae deletion strains, locus YPR163C, strain tif3, hits give low values 0.0749 | S. cerevisiae deletion strains, locus YPR167C, strain met16, hits give low values 0.0645 | S. cerevisiae deletion strains, strain wtn01, hits give low values 0.061 | S. cerevisiae strains, strain wild type, hits give low values 0.0494
inactive: S. cerevisiae deletion strains, locus YOL012C, strain htz1 0.225
